Assay: probe aNOTCH3 binding on compound microarray – biochemical, small-molecule microarray, 635/667 nm fluorescence, primary screen (AID 1120);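 further: probe is a biotin-tagged antibody raised against NOTCH3 rather than NOTCH3 protein; score merges spot fluorescence near 667 nm with spot signal to noise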
Conditions: higher = more signal

First: C=C(CCCC)/C(=C/C[C@@H](OC(=O)c1ccncc1)c1cccc(OCCO)c1)c1cc(C(=O)OC)ccc1OC
Second: COC(=O)C1=CC(c2ccc(CO)cc2)=CC(c2cccs2)N(Cc2cccc(OC(F)(F)F)c2)C=C1C(=O)OC (stereo not given)
The composite z-score of the first is lower: 0.0893 for the first, 0.0979 for the second.

Compared with COCCOC(=O)N1C(=O)[C@@]2(c3cc(C#CCC(C(=O)OC)C(=O)OC)ccc31)[C@H](C(=O)N1CCN(c3ncccn3)CC1)[C@H]1C(=O)O[C@H](c3ccccc3)[C@H](c3ccccc3)N1[C@@H]2c1ccc(O)cc1, O=C1O[C@H](c2ccccc2)[C@H](c2ccccc2)N2[C@H]1[C@@H](C(=O)NC[C@H](O)c1ccccc1)[C@]1(C(=O)Nc3ccc(C#CC4=CCCCC4)cc31)[C@H]2c1ccc(OCCO)cc1 is higher in composite z-score: -0.0343 for the first, 0.141 for the second.

First: Cc1ccc(N2C(=O)c3ccccc3[C@](C)(C(=O)O)[C@@H]2c2ccc(CO)cc2)nc1
Second: CC(C)CNC(=O)[C@@]1(C)c2ccccc2C(=O)N(Cc2ccc(OC(F)(F)F)cc2)[C@H]1c1ccc(CO)cc1
The composite z-score of the first is lower: -0.414 for the first, -0.241 for the second.

First: CN(C)CCCC[C@@H]1NC(=O)[C@@H]2C[C@H](C(=O)NCCCCCNC(=O)CS)[C@H](c3ccc(O)cc3)N2C1=O
Second: CC(=O)NCCCC[C@@H]1NC(=O)[C@@H]2C[C@H](C(=O)NCCCCCNC(=O)CS)[C@H](c3ccc(O)cc3)N2C1=O
The composite z-score of the first is higher: 0.0261 for the first, -0.282 for the second.

Compared with C=CCC(OC(C)=O)[C@@H]1[C@@H](N(Cc2ccc(-c3cccc(C(F)(F)F)c3)o2)C(=O)Cc2ccc(F)cc2)c2cc(OCCCO)ccc2N1C(=O)c1ccc(-c2ccccc2)cc1 (stereo not given in full), CCOC(=O)C[C@H]1[C@H](OC(=O)c2ccccc2-c2ccccc2)[C@@H](NC(=O)C2CCCCC2)c2cc(OCCCO)ccc2N1C(=O)c1ccccc1 is higher in composite z-score: -0.0996 for the first, -0.0647 for the second.

First: C=CC[C@]1(C(=O)NCC(O)CO)N=C(c2ccc(OCCCO)cc2)O[C@H]1c1ccccc1 (stereo not given in full)
Second: CCOC(=O)C1=CC[C@@H](c2ccccc2)N(S(=O)(=O)c2ccc(C)cc2)[C@H]1C
The composite z-score of the first is lower: -0.0391 for the first, 0.29 for the second.

First: COC(=O)Cn1c(C(=O)N2CCCC2)cc2c1C[C@H]1CN(C(=O)c3ccccc3)[C@@](Cc3ccc(OC)cc3)(C(=O)OC)[C@@H]21
Second: CCN1C(C)=C(C(=O)OC)[C@@H](c2ccccc2)N2C(=O)[C@](O)(C(=O)OC)[C@@H](c3ccccc3)C(C(=O)c3ccccc3)=C12
The composite z-score of the first is higher: 0.707 for the first, 0.541 for the second.

First: O=C/C=C/c1ccccc1Cl
Second: CCCC=C(CCC)[C@@H](NC(=O)c1ccccc1)c1ccccc1
The composite z-score of the first is lower: -0.0259 for the first, 0.0191 for the second.

Going from CC1=C([C@H](O)CCc2ccccc2)[C@H](CO)[C@@H]2C(=O)N(Cc3ccccc3)C(=O)[C@@H]2C1 to CCC(=O)[C@]12O[C@@]3([C@@H]4C(=O)OCC[C@@H]41)N(Cc1ccccc1)C(C)=C(C(=O)OC)[C@@H](c1ccccc1)N3C2=O, the composite z-score falls from 0.0349 to -0.207.

Going from C#CCCCON=C1C[C@@H](O)[C@@H](O)[C@@H]2[C@@H]3C(=O)N(Cc4ccc5c(c4)OCO5)C(=O)[C@@H]3CC[C@H]12 to CO[C@H]1O[C@H](CO)[C@@H](OC(=O)Nc2ccccc2)[C@H](OC(=O)Nc2ccc3c(c2)OCO3)[C@@H]1OC(=O)Nc1ccc2c(c1)OCO2, the composite z-score falls from 0.116 to 0.0459.

First: O=C(NCC(F)(F)F)[C@@H]1c2ccccc2C(=O)N(Cc2ccccc2Cl)[C@H]1c1ccc(CO)cc1
Second: O=C1C2C=CC(C(O)C(c3ccccc3)c3ccccc3)N(Nc3ccc([N+](=O)[O-])cc3)C2C(=O)N1c1ccccc1 (stereo not given)
The composite z-score of the first is lower: -0.48 for the first, 0.272 for the second.

Going from CC(=O)NCCCC[C@@H]1NC(=O)[C@H]2C[C@@H](C(=O)NCCCCCCN(C)C)[C@@H](c3cccc(OCCO)c3)N2C1=O to CCCCCCc1nc(-c2cc(C)c(OC)c(C)c2)cc2c1[Si](C(C)C)(C(C)C)O[C@H]2c1ccccc1, the composite z-score falls from 0.259 to -0.194.

Assay: probe aNOTCH2 binding on compound microarray – biochemical, small-molecule microarray, 635/667 nm fluorescence, primary screen (AID 1121);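 further: score merges feature fluorescence read at 667 nm with its signal to noise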
Conditions: higher = more signal

Compared with CN1CCC(CCCO)=CC1C1CC1 (stereo not given), CC[C@H]1C2=C3C(CC[C@H]4C(OC)OC[C@](C)([C@@H]34)N(C(=O)OC(C)(C)C)C2)C(CO)C1CO (stereo not given in full) is higher in composite z-score: -0.181 for the first, 0.437 for the second.

First: NC(=O)NCC#Cc1ccc2c(c1)[C@]1(C(=O)N2)[C@H](C(=O)N2CCCCCCC2)[C@H]2C(=O)O[C@H](c3ccccc3)[C@H](c3ccccc3)N2[C@@H]1c1ccccc1OCCO
Second: O=C1O[C@H](c2ccccc2)[C@H](c2ccccc2)N2[C@H]1[C@@H](C(=O)NC[C@H](O)c1ccccc1)[C@]1(C(=O)Nc3ccc(C#CC4=CCCCC4)cc31)[C@H]2c1ccc(OCCO)cc1
The composite z-score of the first is higher: 0.985 for the first, -0.0741 for the second.

First: C=CCC(OC(C)=O)[C@@H]1[C@@H](N(Cc2cc3ccccc3o2)C(=O)c2ccc(C)cc2)c2cc(OCCCO)ccc2N1C(=O)c1ccc2ccccc2n1 (stereo not given in full)
Second: C=CCC(OC(C)=O)[C@@H]1[C@@H](N(Cc2ccc(-c3cccc(C(F)(F)F)c3)o2)C(=O)Cc2ccc(F)cc2)c2cc(OCCCO)ccc2N1C(=O)c1ccc(-c2ccccc2)cc1 (stereo not given in full)
The composite z-score of the first is higher: -0.0037 for the first, -0.154 for the second.

Going from CO[C@H]1COC(=O)[C@H](C)COC(=O)[C@H](Cc2ccccc2)NC(=O)CC=C[C@H]1C to CO[C@H]1COC(=O)[C@H](CCSC)NC(=O)CC=C[C@@H](C)COC(=O)[C@@H](OCc2ccccc2)C=C[C@@H]1C, the composite z-score falls from 0.087 to -0.102.

First: C=CC[C@@]12N=C(c3ccc(OCCCO)cc3)O[C@@H]1c1ccccc1CN(Cc1ccccc1)C2=O
Second: CC(C)(C)OC(=O)CC[C@@]1(C(=O)NCc2ccccc2)N=C(c2ccc(OCCCO)cc2)O[C@@H]1c1ccccc1
The composite z-score of the first is lower: -0.053 for the first, 0.09 for the second.

Going from CCCC[C@@H]1C[C@H]1[C@@H](NC(=O)c1cccs1)c1ccc(Cl)cc1 to CCCC=C(CCC)[C@@H](NC(=O)c1ccccc1)c1ccccc1, the composite z-score rises from -0.0956 to -0.0633.

First: O=C1c2ccccc2[C@@]2(Cc3ccccc3N(CC(F)(F)F)C2=O)[C@H](c2ccc(CO)cc2)N1C1CCCCC1
Second: O=C(NCC(F)(F)F)[C@@H]1c2ccccc2C(=O)N(Cc2ccccc2Cl)[C@H]1c1ccc(CO)cc1
The composite z-score of the first is higher: -0.122 for the first, -0.182 for the second.

Going from CO[C@]12C=C(Br)[C@@H](C[C@@H]1c1ccccc1)[C@@]1(CO1)C2=O to CCC(=O)[C@]12O[C@@]3([C@@H]4C(=O)OCC[C@@H]41)N(Cc1ccccc1)C(C)=C(C(=O)OC)[C@@H](c1ccccc1)N3C2=O, the composite z-score falls from -0.11 to -0.164.

Going from COCCOC(=O)N1C(=O)[C@@]2(c3cc(C#CC4=CCCCC4)ccc31)[C@H](C(=O)NC[C@H](O)c1ccccc1)[C@H]1C(=O)O[C@H](c3ccccc3)[C@H](c3ccccc3)N1[C@@H]2c1ccc(OCCO)cc1 to COCCOC(=O)N1C(=O)[C@@]2(c3cc(C#CCC(C(=O)OC)C(=O)OC)ccc31)[C@H](C(=O)N1CCN(c3ncccn3)CC1)[C@H]1C(=O)O[C@H](c3ccccc3)[C@H](c3ccccc3)N1[C@@H]2c1ccc(O)cc1, the composite z-score rises from -0.0986 to -0.0956.

Going from C=C(CCCC)/C(=C/C[C@@H](OC(=O)c1ccncc1)c1cccc(OCCO)c1)c1cc(C(=O)OC)ccc1OC to COC(=O)C1=CC(c2ccc(CO)cc2)=CC(c2cccs2)N(Cc2cccc(OC(F)(F)F)c2)C=C1C(=O)OC (stereo not given), the composite z-score falls from -0.0974 to -0.101.

First: Cc1ccc(N2C(=O)c3ccccc3[C@](C)(C(=O)O)[C@@H]2c2ccc(CO)cc2)nc1
Second: CC(C)CNC(=O)[C@@]1(C)c2ccccc2C(=O)N(Cc2ccc(OC(F)(F)F)cc2)[C@H]1c1ccc(CO)cc1
The composite z-score of the first is lower: -0.228 for the first, -0.0094 for the second.

Compared with CN(C)CCCC[C@@H]1NC(=O)[C@@H]2C[C@H](C(=O)NCCCCCNC(=O)CS)[C@H](c3ccc(O)cc3)N2C1=O, CC(=O)NCCCC[C@@H]1NC(=O)[C@@H]2C[C@H](C(=O)NCCCCCNC(=O)CS)[C@H](c3ccc(O)cc3)N2C1=O is lower in composite z-score: -0.0976 for the first, -0.203 for the second.

First: C=CC[C@]1(C(=O)NCC(O)CO)N=C(c2ccc(OCCCO)cc2)O[C@H]1c1ccccc1 (stereo not given in full)
Second: CCOC(=O)C[C@H]1[C@H](OC(=O)c2ccccc2-c2ccccc2)[C@@H](NC(=O)C2CCCCC2)c2cc(OCCCO)ccc2N1C(=O)c1ccccc1
The composite z-score of the first is lower: -0.0877 for the first, -0.0784 for the second.

Compared with CCOC(=O)C1=CC[C@@H](c2ccccc2)N(S(=O)(=O)c2ccc(C)cc2)[C@H]1C, CCN1C(C)=C(C(=O)OC)[C@@H](c2ccccc2)N2C(=O)[C@](O)(C(=O)OC)[C@@H](c3ccccc3)C(C(=O)c3ccccc3)=C12 is lower in composite z-score: 0.0832 for the first, -0.112 for the second.

Going from COC(=O)Cn1c(C(=O)N2CCCC2)cc2c1C[C@H]1CN(C(=O)c3ccccc3)[C@@](Cc3ccc(OC)cc3)(C(=O)OC)[C@@H]21 to CO[C@H]1O[C@H](CO)[C@@H](OC(=O)Nc2ccccc2)[C@H](OC(=O)Nc2ccc3c(c2)OCO3)[C@@H]1OC(=O)Nc1ccc2c(c1)OCO2, the composite z-score falls from 0.375 to -0.101.

Going from O=C/C=C/c1ccccc1Cl to CC1=C([C@H](O)CCc2ccccc2)[C@H](CO)[C@@H]2C(=O)N(Cc3ccccc3)C(=O)[C@@H]2C1, the composite z-score falls from -0.0866 to -0.117.

First: C#CCCCON=C1C[C@@H](O)[C@@H](O)[C@@H]2[C@@H]3C(=O)N(Cc4ccc5c(c4)OCO5)C(=O)[C@@H]3CC[C@H]12
Second: CC(=O)NCCCC[C@@H]1NC(=O)[C@H]2C[C@@H](C(=O)NCCCCCCN(C)C)[C@@H](c3cccc(OCCO)c3)N2C1=O
The composite z-score of the first is lower: -0.181 for the first, 0.075 for the second.

Going from CCCCCCc1nc(-c2cc(C)c(OC)c(C)c2)cc2c1[Si](C(C)C)(C(C)C)O[C@H]2c1ccccc1 to O=C1C2C=CC(C(O)C(c3ccccc3)c3ccccc3)N(Nc3ccc([N+](=O)[O-])cc3)C2C(=O)N1c1ccccc1 (stereo not given), the composite z-score falls from -0.0191 to -0.115.
